Results on 8 molecules are retold here after PubChem BioAssay (Tox21).

Activity calls are given as the source filed them. Unless noted, the call rests on the fitted dose curve; in most records, active means well fitted curve in the direction sought with a large enough effect in the repeat runs; inconclusive means weak or mixed curves; inactive means no such curve, though single readings can be large; an effect the other way counts as inactive or inconclusive.

Test [1] is described as follows: qHTS assay to identify small molecule antagonists of the thyroid receptor (TR) signaling pathway (AID 743065). Further: nearly all actives have a fitted effect of over 55% in size. Further: potency means the concentration at half of the fitted maximal effect. The essentials: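 GH3.TRE-Luc rat pituitary cells carrying two TR response elements driving luciferase were plated for 4 h, given compound plus 1 nM T3 (final), and incubated 23.5 h at 37 C. ONE-Glo luminescence measured reporter inhibition; CellTiter-Fluor fluorescence tracked cytotoxicity.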
For orientation: Quantitative high-throughput screening tests each substance at several concentrations.

For test [2], the system named is thyroid hormone receptor (rat, GH3 cells). Description: qHTS assay to identify small molecule agonists of the thyroid receptor (TR) signaling pathway (AID 743066; calls by dose curve).
Test [3] deals with Estrogen receptor (Homo sapiens) (UniProt P03372). Kind of test: qHTS assay to identify small molecule antagonists of the estrogen receptor alpha (ER-alpha) signaling pathway (AID 743069; active means well fitted curve in the direction sought with a large enough effect in the signal ratio in the repeat runs, not every such curve was filed as active; inconclusive means weak or mixed curves, or effect the other way; inactive means no such curve, though single readings can be large or run the other way; the % refers to the signal ratio). In outline: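 HEK293 cells stably carrying an ER-alpha-UAS-bla beta-lactamase reporter were pre-cultured overnight in 2% charcoal-stripped FBS medium. Test compounds in DMSO were added together with 17beta-estradiol for 18 hr at 37C. Read-out was fluorescence after 2 hr with LiveBLAzer B/G FRET substrate at room temperature.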

The nature of test [4]: qHTS assay to identify small molecule antagonists of the estrogen receptor alpha (ER-alpha) signaling pathway - cell viability counter screen (AID 743074; calls by dose curve; further: nearly all actives have a fitted effect of over 45% in size).
The target in test [5] is Estrogen receptor (Homo sapiens) (UniProt P03372). Kind of test: qHTS assay to identify small molecule agonists of the estrogen receptor alpha (ER-alpha) signaling pathway (AID 743075; calls by dose curve; further: potency means the concentration at half of the fitted maximal effect).
Test [6] has the same target. Description: qHTS assay to identify small molecule agonists of the estrogen receptor alpha (ER-alpha) signaling pathway using the BG1 cell line (AID 743079). Further: nearly all actives have a fitted effect of over 20% in size. Further: potency means the concentration at half of the fitted maximal effect.
Test [7] is described as follows: qHTS assay to identify small molecule antagonists of the estrogen receptor alpha (ER-alpha) signaling pathway using the BG1 cell line (AID 743080; calls by dose curve;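 further: BG1 cells stimulated with 17beta-estradiol alongside compound; series mostly up to about 70 µM; nearly all actives have a fitted effect of over 25% in size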). The essentials: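 Endogenous full-length ER-alpha in BG1-Luc-4E2 cells drives a stably integrated 4×ERE luciferase gene; compounds were tested against 17beta-estradiol over 21.5 h, with luminescence and multiplexed viability fluorescence recorded.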

A short description of test [8]: qHTS assay to identify small molecule antagonists of the estrogen receptor alpha (ER-alpha) signaling pathway using the BG1 cell line - cell viability counter screen (AID 743081).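 Further: compound given together with 17beta-estradiol as the ER stimulus; series mostly up to about 70 µM; nearly all actives have a fitted effect of over 45% in size.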
The target in test [9] is Aromatase (Homo sapiens) (UniProt P11511). Description: qHTS assay to identify aromatase inhibitors (AID 743083). Further: series mostly up to about 70 µM; nearly all actives have a fitted effect of over 55% in size.
Test [10] is described as follows: qHTS assay to identify aromatase inhibitors - cell viability counter screen (AID 743084).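 Further: cells stimulated with testosterone during compound exposure; nearly all actives have a fitted effect of over 55% in size.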
Test [11] deals with Aryl hydrocarbon receptor (Homo sapiens) (UniProt P35869). Description: qHTS assay to identify small molecule that activate the aryl hydrocarbon receptor (AhR) signaling pathway (AID 743085).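 Further: HG2L7.5c1 human HepG2 liver cells with stably integrated DRE-driven firefly reporter; series mostly up to about 70 µM; nearly all actives have a fitted effect of over 15% in size.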 In outline: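 Compounds were tested in HepG2 hepatocellular carcinoma cells harbouring a stably integrated luciferase gene under control of 20 DREs. Increased reporter signal after 24 h treatment at 37C was taken as AhR activation.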

The nature of test [12]: qHTS assay to identify small molecule that activate the aryl hydrocarbon receptor (AhR) signaling pathway - cell viability counter screen (AID 743086).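 Further: HepG2 liver cells carrying the AhR DRE luciferase reporter; series mostly up to about 70 µM; nearly all actives have a fitted effect of over 45% in size.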 The essentials:
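HepG2-AhR-luc (HG2L7.5c1) cells, 4000/well, were preincubated 5 h at 37C, exposed to compound in qHTS format for 24 hr at 37C, then given CellTiter-Fluor for 30 min; viability was read as fluorescence in the reporter wells.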

The target in test [13] is Peroxisome proliferator-activated receptor gamma (Homo sapiens) (UniProt P37231). Kind of test: qHTS assay to identify small molecule agonists of the peroxisome proliferator-activated receptor gamma (PPARg) signaling pathway (AID 743094; active means well fitted activation curve with a large enough effect in the signal ratio in the repeat runs, not every such curve was filed as active; inconclusive means weak or mixed curves, or effect the other way; inactive means no such curve, though single readings can be large or run the other way; the % refers to the signal ratio). In outline: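 GeneBLAzer PPARg UAS-bla HEK293H cells were plated, rested 5 h, then exposed to compounds for 17 h at 37C. Beta-lactamase activity was read by LiveBLAzer B/G FRET substrate fluorescence after 1 h at room temperature.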

The nature of test [14]: qHTS assay to identify small molecule antagonists of the peroxisome proliferator-activated receptor gamma (PPARg) signaling pathway - cell viability counter screen (AID 743194). Further: nearly all actives have a fitted effect of over 55% in size. The essentials: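 PPARg-UAS-bla HEK293H cells were plated, rested 5 h at 37 C, then treated with compounds plus rosiglitazone (50 nM final) for 17 h at 37 C; viability was then read by CellTiter-Glo luminescence after 30 min at room temperature.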

The nature of test [15]: qHTS assay for small molecule activators of the heat shock response signaling pathway (AID 743210; active means well fitted activation curve with a large enough effect in the signal ratio in the repeat runs, with a control signal flat, not every such curve was filed as active; inconclusive means weak or mixed curves; the % refers to the signal ratio; further: series mostly up to about 63 µM). In outline:
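HSE-bla HeLa cells (beta-lactamase reporter under heat shock response elements) were exposed to compounds for 5 h at 37 C, then loaded with LiveBLAzer B/G FRET substrate for 2.5 h at room temperature before fluorescence reading.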

Test [16] is described as follows: qHTS assay to identify small molecule antagonists of the thyroid receptor (TR) signaling pathway - cell viability counter screen (AID 743064). Further: nearly all actives have a fitted effect of over 50% in size. The essentials:
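Rat GH3 pituitary tumor cells stably expressing two TR response elements driving luciferase were plated, rested 4 h, then dosed with library compounds and T3 (1 nM final). After 23.5 h at 37 °C, CellTiter-Fluor was added for 30 min and fluorescence recorded.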

For test [17], the target named is Peroxisome proliferator-activated receptor gamma (Homo sapiens) (UniProt P37231). Kind of test: qHTS assay to identify small molecule antagonists of the peroxisome proliferator-activated receptor gamma (PPARg) signaling pathway (AID 743191; calls by dose curve; further: series mostly up to about 63 µM; nearly all actives have a fitted effect of over 30% in size). In outline: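 GeneBLAzer PPARg UAS-bla HEK293H cells carrying a UAS-driven beta-lactamase reporter were plated at 3000 cells/well, preincubated 5 h at 37C, then given compound for 17 h at 37C; LiveBLAzer B/G FRET substrate was read after 1 h at room temperature.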

Test [18] can be described thus: qHTS assay for small molecule agonists of the antioxidant response element (ARE) signaling pathway (AID 743202; active means well fitted activation curve with a large enough effect in the signal ratio in the repeat runs, not every such curve was filed as active; inconclusive means weak or mixed curves, or effect the other way; inactive means no such curve, though single readings can be large or run the other way; the % refers to the signal ratio; further: potency means the concentration at half of the fitted maximal effect). The essentials: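 Read-out: LiveBLAzer B/G FRET substrate fluorescence after 2 h at room temperature, following 16 h compound treatment at 37 C of HepG2 cells carrying an ARE-driven beta-lactamase reporter.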
The nature of test [19]: qHTS assay for small molecule agonists of the antioxidant response element (ARE) signaling pathway - cell viability counter screen (AID 743203; calls by dose curve; further: nearly all actives have a fitted effect of over 55% in size). In outline: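 ARE-bla HepG2 cells were plated, rested 5 h at 37C/5% CO2, then exposed to compounds in DMSO for 16 h. Viability was read as CellTiter-Glo luminescence after 30 min at room temperature, in the same wells as the ARE screen.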

The nature of test [20]: qHTS assay for small molecule activators of the heat shock response signaling pathway - cell viability counter screen (AID 743209). Further: nearly all actives have a fitted effect of over 50% in size. In outline:
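HSE-bla HeLa cells plated overnight, then exposed to Tox21 compounds (23 nL in DMSO) for 5 h at 37 C. After the bla reporter read, CellTiter-Glo was added in the same wells and luminescence read after 30 min at room temperature.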

Aromatase (Homo sapiens), sequence (P11511 whole entry, looked up): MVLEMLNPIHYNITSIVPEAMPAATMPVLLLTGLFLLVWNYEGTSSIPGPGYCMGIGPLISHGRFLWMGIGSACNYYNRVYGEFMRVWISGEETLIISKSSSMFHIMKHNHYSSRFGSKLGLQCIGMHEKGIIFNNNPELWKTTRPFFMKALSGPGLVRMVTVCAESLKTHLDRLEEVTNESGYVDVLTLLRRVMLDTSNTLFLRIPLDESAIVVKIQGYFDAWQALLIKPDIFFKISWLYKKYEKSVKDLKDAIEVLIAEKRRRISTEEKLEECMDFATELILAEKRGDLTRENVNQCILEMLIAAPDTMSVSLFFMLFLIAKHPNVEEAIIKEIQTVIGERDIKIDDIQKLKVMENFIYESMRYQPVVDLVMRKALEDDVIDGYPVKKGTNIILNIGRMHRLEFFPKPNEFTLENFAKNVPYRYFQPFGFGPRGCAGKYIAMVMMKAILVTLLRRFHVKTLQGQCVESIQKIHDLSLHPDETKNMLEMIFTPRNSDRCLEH
Estrogen receptor (Homo sapiens), sequence (P03372 whole entry, looked up): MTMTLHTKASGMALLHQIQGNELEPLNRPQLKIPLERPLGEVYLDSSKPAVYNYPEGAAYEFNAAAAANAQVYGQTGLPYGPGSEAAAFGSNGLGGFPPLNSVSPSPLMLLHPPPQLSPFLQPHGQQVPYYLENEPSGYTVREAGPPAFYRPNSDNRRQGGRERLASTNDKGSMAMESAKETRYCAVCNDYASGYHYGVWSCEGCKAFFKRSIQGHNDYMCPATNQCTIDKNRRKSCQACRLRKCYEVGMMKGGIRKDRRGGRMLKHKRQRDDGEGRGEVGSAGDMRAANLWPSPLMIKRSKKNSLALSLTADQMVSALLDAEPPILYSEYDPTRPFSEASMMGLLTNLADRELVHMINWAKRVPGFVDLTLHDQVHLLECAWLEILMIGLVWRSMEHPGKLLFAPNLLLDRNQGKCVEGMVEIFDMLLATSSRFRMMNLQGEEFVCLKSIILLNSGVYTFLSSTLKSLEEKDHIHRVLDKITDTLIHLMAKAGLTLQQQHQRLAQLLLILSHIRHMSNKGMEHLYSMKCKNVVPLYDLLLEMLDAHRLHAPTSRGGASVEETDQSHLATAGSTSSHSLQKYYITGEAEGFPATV
Aryl hydrocarbon receptor (Homo sapiens), sequence (P35869 whole entry, looked up): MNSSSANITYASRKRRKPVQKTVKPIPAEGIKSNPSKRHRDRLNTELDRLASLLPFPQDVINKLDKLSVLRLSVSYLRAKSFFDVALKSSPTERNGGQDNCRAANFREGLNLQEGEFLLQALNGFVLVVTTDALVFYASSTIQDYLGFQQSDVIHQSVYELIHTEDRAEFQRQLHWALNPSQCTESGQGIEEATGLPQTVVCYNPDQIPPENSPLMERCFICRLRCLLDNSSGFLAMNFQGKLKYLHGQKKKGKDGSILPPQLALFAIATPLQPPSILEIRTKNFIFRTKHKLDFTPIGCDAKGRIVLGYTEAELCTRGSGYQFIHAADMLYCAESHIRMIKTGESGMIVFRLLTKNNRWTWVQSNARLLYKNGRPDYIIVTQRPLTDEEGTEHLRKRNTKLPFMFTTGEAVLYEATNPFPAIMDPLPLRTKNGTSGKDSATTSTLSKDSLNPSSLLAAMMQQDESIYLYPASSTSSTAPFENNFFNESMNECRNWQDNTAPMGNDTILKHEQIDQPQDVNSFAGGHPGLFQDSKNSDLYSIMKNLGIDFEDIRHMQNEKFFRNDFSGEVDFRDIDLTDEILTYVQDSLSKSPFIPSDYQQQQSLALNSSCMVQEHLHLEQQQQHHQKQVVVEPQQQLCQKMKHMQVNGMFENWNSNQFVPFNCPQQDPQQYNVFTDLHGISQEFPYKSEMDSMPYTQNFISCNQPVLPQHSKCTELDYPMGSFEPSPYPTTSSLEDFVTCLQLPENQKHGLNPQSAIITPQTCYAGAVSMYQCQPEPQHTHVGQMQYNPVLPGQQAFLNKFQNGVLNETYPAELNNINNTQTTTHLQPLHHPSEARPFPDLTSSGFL
Peroxisome proliferator-activated receptor gamma (Homo sapiens), sequence (P37231 whole entry, looked up): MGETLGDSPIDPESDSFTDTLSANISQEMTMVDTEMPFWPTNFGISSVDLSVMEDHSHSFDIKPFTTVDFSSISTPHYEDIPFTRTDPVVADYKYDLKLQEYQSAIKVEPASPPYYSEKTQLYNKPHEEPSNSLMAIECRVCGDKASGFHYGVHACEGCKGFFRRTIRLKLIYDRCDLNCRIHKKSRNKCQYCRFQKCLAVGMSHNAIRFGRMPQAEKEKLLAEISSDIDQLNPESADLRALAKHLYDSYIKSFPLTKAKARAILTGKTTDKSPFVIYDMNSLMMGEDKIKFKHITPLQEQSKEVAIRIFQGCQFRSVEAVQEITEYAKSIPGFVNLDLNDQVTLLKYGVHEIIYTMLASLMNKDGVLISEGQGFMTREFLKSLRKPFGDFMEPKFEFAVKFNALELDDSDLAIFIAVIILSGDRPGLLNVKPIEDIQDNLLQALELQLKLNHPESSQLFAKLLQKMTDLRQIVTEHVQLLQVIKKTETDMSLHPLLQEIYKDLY

In the case of `CC(C)c1ccc2c(C(C)C)cc(C(C)C)c(S(=O)(=O)O)c2c1`, in [1], the Potency is 63.2 µM (active). Also, the Potency result in test [2], in test [3], in [5], in test [6], in test [7] and in [8] was “inactive” throughout. For the same molecule, the Potency entry in [9], in test [10], in [11], in test [12], in test [13] and in test [14] was “inactive” throughout. For the same molecule, the outcome in test [4] and in test [15] was inactive.
`O=[N+]([O-])c1cccc(Cl)c1Cl`: the Potency entry in test [16], in [3], in [5], in test [6], in [7] and in test [8] was “inactive” in each case. Also, the Potency result in [9], in test [12], in test [13], in test [17], in [18] and in [19] was “inactive” each time. For the same molecule, the outcome in [4] and in test [15] was inactive.
For the molecule `CC(C)(C)c1cc(CCC(=O)OCC(COC(=O)CCc2cc(C(C)(C)C)c(O)c(C(C)(C)C)c2)(COC(=O)CCc2cc(C(C)(C)C)c(O)c(C(C)(C)C)c2)COC(=O)CCc2cc(C(C)(C)C)c(O)c(C(C)(C)C)c2)cc(C(C)(C)C)c1O`, the Potency entry in test [1], in test [2], in test [3], in test [7], in test [8] and in test [9] was “inactive” throughout. In addition, the Potency entry in test [10], in test [12], in test [13], in test [17], in test [14] and in [18] was “inactive” in each case. In addition, the Potency entry in [19] and in test [20] was “inactive” each time. The outcome in [4] and in [15] was inactive. Besides, the Potency in test [5] is 0.0074 µM [inconclusive] (active); in test [6], 4.11 µM (active).
Regarding `CCCOc1ccc2nc(NC(=O)OC)[nH]c2c1`, the Potency in [1] is 0.422 µM (active). In addition, the Potency entry in test [2], in test [3], in test [6], in test [7], in test [8] and in test [9] was “inactive” throughout. In addition, the Potency entry in [10], in test [12], in test [13], in test [17], in [14] and in [19] was “inactive” throughout. Also, the Potency result in [20] is “inactive”. The result in [4] and in test [15] was inactive.
Take `O=c1[nH]cnc2ccccc12`: the Potency result in [1], in [2], in test [3], in [5], in test [6] and in test [7] was “inactive” throughout. Besides, the Potency result in test [8], in test [9], in [10], in test [12], in [13] and in test [17] was “inactive” throughout. The Potency result in test [14], in [18], in test [19] and in [20] was “inactive” in each case. Besides, the result in [4] and in test [15] was inactive.
In the case of `C#CCOC(=O)[C@@H](C)Oc1ccc(Oc2ncc(Cl)cc2F)cc1`, the Potency entry in test [16], in test [5], in test [6], in [7], in [8] and in [9] was “inactive” throughout. The Potency entry in [10], in test [11], in test [12], in [13], in test [14] and in test [19] was “inactive” each time. Besides, the Potency entry in test [20] was “inactive”. Also, the molecule was classed as inactive in test [4].
As for `S=C(S)NCCNC(=S)S`, the Potency result in [16], in test [2], in test [8], in test [9], in test [10] and in test [11] was “inactive” throughout. Moreover, the Potency result in test [12], in test [13], in [14], in [19] and in [20] was “inactive” each time. Also, the Potency in test [18] is 60 µM (active). For the same molecule, the result in test [15] was inactive.
`C=CCCCCCC`: the Potency result in test [1], in test [2], in test [3], in [5], in test [6] and in test [7] was “inactive” each time. Besides, the Potency result in test [8], in [9], in test [10], in [12], in test [13] and in test [17] was “inactive” throughout. The Potency entry in test [14], in [18], in test [19] and in test [20] was “inactive” in each case. Also, in test [4], the outcome was inactive.
